Data reported in PubChem BioAssay (EPA / NIEHS).
The source holds several records for some structures; these can differ, active in one and inactive in another. Activity calls are given as the source filed them. How the source made its calls: active means hit-call score of the fitted dose curve at least 0.9, where 1 is the maximum; inactive means score below 0.9.

Legend:
[1] = read-out: TIMP metallopeptidase inhibitor 2 (TIMP2), TIMP2 (gene 7077); assay: BSK_KF3CT_TIMP2: BioMAP Diversity Plus: KF3CT Assay for TIMP metallopeptidase inhibitor 2 (TIMP2) Biomarker Activity (AID 2283071); settings: primary human keratinocytes with fibroblasts; actives raise or lower the signal
Outline: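 Human primary keratinocyte/foreskin fibroblast co-culture dosed with chemical and sampled at 24 h. TIMP-2 levels quantified by ELISA; bidirectional fitting against DMSO negative control as baseline.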

[2] = read-out: Transforming growth factor beta 1 (TGFb1), TGFB1 (gene 7040); assay: BSK_KF3CT_TGFb1: BioMAP Diversity Plus: KF3CT Assay for Transforming growth factor beta 1 (TGFb1) Biomarker Activity (AID 2283072); settings: primary human keratinocytes with fibroblasts; actives raise or lower the signal
Outline: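 Human keratinocyte plus foreskin fibroblast primary co-culture, dosed with chemical for 24 h. TGF-b1 quantified by ELISA. Activity fitted bidirectionally against DMSO negative control as baseline.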

[3] = read-out: C-C motif chemokine 2 (Homo sapiens) (UniProt P13500); assay: BSK_KF3CT_MCP1: BioMAP Diversity Plus: KF3CT Assay for Monocyte Chemoattractant Protein 1 (MCP1/CCL2) Biomarker Activity (AID 2283073); settings: primary human keratinocytes with fibroblasts; actives raise or lower the signal
Outline: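 KF3CT skin co-culture (keratinocytes/foreskin fibroblasts), 24 h post-dose; MCP-1 by ELISA; gain/loss of signal fit bidirectionally vs DMSO baseline.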

[4] = read-out: Matrix Metallopeptidase 9 (MMP9), MMP9 (gene 4318); assay: BSK_KF3CT_MMP9: BioMAP Diversity Plus: KF3CT Assay for Matrix Metallopeptidase 9 (MMP9) Biomarker Activity (AID 2283074); settings: primary human keratinocytes with fibroblasts; actives raise or lower the signal;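 on AC50: MMP9 protein level quantified by ELISA in the co-culture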
Outline: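 Human keratinocyte/foreskin fibroblast co-culture; compound added; 24 h; MMP-9 by ELISA; bidirectional fit vs DMSO baseline.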

[5] = read-out: urokinase plasminogen activator (uPA), PLAU (gene 5328); assay: BSK_KF3CT_uPA: BioMAP Diversity Plus: KF3CT Assay for urokinase plasminogen activator (uPA) Biomarker Activity (AID 2283075); settings: primary human keratinocytes with fibroblasts; actives raise or lower the signal
Outline: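 ELISA readout of uPA, analyzed for signal gain or loss relative to DMSO, from a human primary keratinocyte–foreskin fibroblast co-culture measured 24 h after chemical treatment.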

CD40, CD40 (gene 958) [6] = assay: BSK_LPS_CD40: BioMAP Diversity Plus: LPS Assay for CD40 Biomarker Activity (AID 2283076); settings: primary human HUVEC with PBMC; actives raise or lower the signal
Outline: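 ELISA readout of CD40 in HUVEC/PBMC co-culture (BSK_LPS system), 24 h post-dosing; bidirectional curve fit, DMSO baseline; parallel SRB total-protein staining for cytotoxicity.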

[7] = read-out: E-selectin (Homo sapiens) (UniProt P16581); assay: BSK_LPS_Eselectin: BioMAP Diversity Plus: LPS Assay for Eselectin Biomarker Activity (AID 2283077); settings: primary human HUVEC with PBMC; actives raise or lower the signal
Outline: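 ELISA readout of E-selectin, 24 h post-dose, HUVEC + PBMC co-culture (LPS system). Gain or loss of signal vs DMSO baseline, bidirectional fit.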

[8] = read-out: Interleukin-8 (IL8), CXCL8 (gene 3576); assay: BSK_LPS_IL8: BioMAP Diversity Plus: LPS Assay for Interleukin-8 (IL8) Biomarker Activity (AID 2283078); settings: primary human HUVEC with PBMC; actives raise or lower the signal
Outline: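 HUVEC + PBMC co-culture, LPS-activated; test chemicals dosed, IL-8 read by ELISA at 24 h. Bidirectional curve fit vs DMSO baseline (gain or loss of signal).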

[9] = BSK_LPS_SRB: Viability Assessment in the BioMAP Diversity Plus: LPS Assay (AID 2283079); settings: primary human HUVEC with PBMC;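 further: total protein by sulforhodamine B absorbance as a cytotoxicity measure; measured one day after compound addition; fitted in both directions against DMSO so loss or gain of signal counts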
Outline: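 HUVEC + PBMC co-culture, LPS-stimulated; compound 24 h. 10% TCA fix, 0.1% SRB stain, A560. Bidirectional fit vs DMSO.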

[10] = read-out: Interleukin-1 alpha (IL1a), IL1A (gene 3552); assay: BSK_LPS_IL1a: BioMAP Diversity Plus: LPS Assay for Interleukin-1 alpha (IL1a) Biomarker Activity (AID 2283080); settings: primary human HUVEC with PBMC; actives raise or lower the signal
Outline: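 HUVEC/PBMC co-culture, LPS system; 24 h after dosing; IL-1a by ELISA; gain or loss of signal fitted bidirectionally vs DMSO baseline.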

[11] = read-out: Monocyte Chemoattractant Protein-1 (MCP1), CCL2 (gene 6347); assay: BSK_LPS_MCP1: BioMAP Diversity Plus: LPS Assay for Monocyte Chemoattractant Protein-1 (MCP1) Biomarker Activity (AID 2283081); settings: primary human HUVEC with PBMC; actives raise or lower the signal;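 on AC50: secreted MCP-1 protein quantified by ELISA in culture supernatant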
Outline: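 ELISA read-out of MCP-1 after 24 h chemical dosing of a human umbilical vein endothelial cell/peripheral blood mononuclear cell co-culture stimulated with LPS. Gain or loss of signal fitted relative to DMSO controls.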

[12] = BSK_LPS_PGE2: BioMAP Diversity Plus: LPS Assay for Prostaglandin E2 (PGE2) Biomarker Activity (AID 2283082); settings: primary human HUVEC with PBMC; actives raise or lower the signal;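 on AC50: secreted prostaglandin E2 measured by ELISA in LPS-stimulated co-culture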
Outline: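 HUVEC plus PBMC co-culture stimulated with LPS; secreted PGE2 quantified by ELISA 24 h after chemical dosing. Activity fitted bidirectionally against DMSO as negative control and baseline; parallel SRB total-protein staining served as cytotoxicity check.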

[13] = read-out: Macrophage colony-stimulating factor (MCSF), CSF1 (gene 1435); assay: BSK_LPS_MCSF: BioMAP Diversity Plus: LPS Assay for Macrophage colony-stimulating factor (MCSF) Biomarker Activity (AID 2283083); settings: primary human HUVEC with PBMC; actives raise or lower the signal
Outline: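 HUVEC + PBMC co-culture (human primary), 24 h post-dose; M-CSF by ELISA; gain/loss of signal fitted bidirectionally vs DMSO baseline.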

[14] = read-out: Tissue Factor, F3 (gene 2152); assay: BSK_LPS_TissueFactor: BioMAP Diversity Plus: LPS Assay for Tissue Factor Biomarker Activity (AID 2283084); settings: primary human HUVEC with PBMC; actives raise or lower the signal
Outline: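 HUVEC/PBMC co-culture, LPS-activated; CD142 ELISA read 24 h post-dose; bidirectional curve fit vs DMSO negative control.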

[15] = read-out: Tumor necrosis factor (Homo sapiens) (UniProt P01375); assay: BSK_LPS_TNFa: BioMAP Diversity Plus: LPS Assay for Tumour Necrosis Factor alpha (TNFa) Biomarker Activity (AID 2283085); settings: primary human HUVEC with PBMC; actives raise or lower the signal
Outline: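 Human umbilical vein endothelial cells co-cultured with PBMC were exposed to test chemical and TNFa measured by ELISA 24 h after dosing. Bidirectional curve fitting was done relative to DMSO as negative control and baseline.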

CD38, CD38 (gene 952) = assay: BSK_SAg_CD38: BioMAP Diversity Plus: SAg Assay for CD38 Biomarker Activity (AID 2283087); settings: primary human HUVEC with PBMC; actives raise or lower the signal
Outline: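 Fluorescence ELISA of cell-surface CD38 served as the read-out, with either increase or decrease fitted against DMSO controls. Cells were a human umbilical vein endothelium plus PBMC co-culture under SEB/TSST-1 stimulation, measured 24 h after dosing.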

CD40, CD40 (gene 958) [16] = assay: BSK_SAg_CD40: BioMAP Diversity Plus: SAg Assay for CD40 Biomarker Activity (AID 2283088); settings: primary human HUVEC with PBMC; actives raise or lower the signal
Outline: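 HUVEC/PBMC co-culture, 24 h post-dose; CD40 by ELISA, fluorescence intensity; bidirectional fit vs DMSO negative control.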

CD69, CD69 (gene 969) = assay: BSK_SAg_CD69: BioMAP Diversity Plus: SAg Assay for CD69 Biomarker Activity (AID 2283089); settings: primary human HUVEC with PBMC; actives raise or lower the signal;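 on AC50: cell surface CD69 protein quantified by ELISA with fluorescence detection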
Outline: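 ELISA, fluorescence read-out: CD69 on human umbilical vein endothelial cell + PBMC co-culture, 24 h post-dosing. Gain or loss of signal fitted bidirectionally against DMSO baseline.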

[17] = read-out: Monocyte Chemoattractant Protein-1 (MCP1), CCL2 (gene 6347); assay: BSK_SAg_MCP1: BioMAP Diversity Plus: SAg Assay for Monocyte Chemoattractant Protein-1 (MCP1) Biomarker Activity (AID 2283090); settings: primary human HUVEC with PBMC; actives raise or lower the signal
Outline: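 MCP-1 levels in the endothelial–PBMC SAg co-culture were quantified by ELISA at 24 h post-dosing; both increases and decreases versus DMSO scored. Cytotoxicity monitored by SRB total protein in parallel cultures.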

[18] = read-out: Vascular cell adhesion molecule 1 (VCAM1), VCAM1 (gene 7412); assay: BSK_LPS_VCAM1: BioMAP Diversity Plus: LPS Assay for Vascular cell adhesion molecule 1 (VCAM1) Biomarker Activity (AID 2283086); settings: primary human HUVEC with PBMC; actives raise or lower the signal
Outline: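 Human umbilical vein endothelial cells co-cultured with peripheral blood mononuclear cells under LPS stimulation were exposed to test chemical for 24 h. VCAM-1 levels were then measured by ELISA, with bidirectional curve fitting relative to DMSO as negative control and baseline.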

Measured: AC50

E-selectin (Homo sapiens), sequence (P16581 whole entry, looked up): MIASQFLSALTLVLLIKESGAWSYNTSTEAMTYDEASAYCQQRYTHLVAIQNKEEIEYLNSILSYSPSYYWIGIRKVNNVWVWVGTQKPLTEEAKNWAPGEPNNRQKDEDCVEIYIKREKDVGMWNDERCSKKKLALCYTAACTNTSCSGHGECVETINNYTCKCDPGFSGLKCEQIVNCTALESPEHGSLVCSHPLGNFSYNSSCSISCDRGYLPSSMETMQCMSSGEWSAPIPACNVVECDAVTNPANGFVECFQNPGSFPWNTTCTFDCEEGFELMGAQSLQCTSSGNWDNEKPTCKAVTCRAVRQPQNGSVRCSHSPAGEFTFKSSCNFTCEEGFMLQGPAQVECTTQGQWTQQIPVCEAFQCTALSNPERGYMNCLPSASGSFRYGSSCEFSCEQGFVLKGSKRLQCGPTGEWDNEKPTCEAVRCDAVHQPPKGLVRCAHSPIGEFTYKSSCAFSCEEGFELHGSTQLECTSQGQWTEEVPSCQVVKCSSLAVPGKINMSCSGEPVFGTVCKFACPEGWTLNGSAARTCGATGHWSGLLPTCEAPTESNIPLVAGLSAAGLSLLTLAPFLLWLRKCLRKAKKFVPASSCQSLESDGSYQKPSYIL
Tumor necrosis factor (Homo sapiens), sequence (P01375 whole entry, looked up): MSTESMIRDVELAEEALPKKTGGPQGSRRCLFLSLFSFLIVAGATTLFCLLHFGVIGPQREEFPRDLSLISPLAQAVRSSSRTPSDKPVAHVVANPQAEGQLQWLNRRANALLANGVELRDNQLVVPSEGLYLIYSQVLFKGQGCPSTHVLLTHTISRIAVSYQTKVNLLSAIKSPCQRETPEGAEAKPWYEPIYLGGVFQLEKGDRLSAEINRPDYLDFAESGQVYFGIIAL

C[N+]1(C)CCCCC1
not listed: [18]
inactive: all other assays above

O=c1ccc(=O)[nH][nH]1
not listed: [18]
inactive: all other assays above

CNC(=O)Oc1cccc2c1OC(C)(C)O2
active: CD40, CD40 (gene 958) [6] 13.6 µM | [7] 20 µM | [8] 25.2 µM | [13] 20 µM | [15] 32.9 µM | [18] 20 µM | CD38, CD38 (gene 952) 35.1 µM
not listed: [5]
inactive: all other assays above

CN(C)[C@@H]1C(=O)C(C(N)=O)=C(O)[C@@]2(O)C(=O)C3=C(O)c4c(O)cccc4[C@@](C)(O)[C@H]3[C@H](O)[C@@H]12
active: [15] 14.7 µM | CD69, CD69 (gene 969) 5.09 µM
inactive: [1] | [2] | [3] | [4] | [5] | CD40, CD40 (gene 958) [6] | [7] | [8] | [9] | [10] | [11] | [12] | [13] | [14] | [15] | [18] | CD38, CD38 (gene 952) | CD40, CD40 (gene 958) [16] | CD69, CD69 (gene 969) | [17]

CNC(=O)ON=C(SC)C(=O)N(C)C
not listed: [18]
inactive: all other assays above

Cc1ccn2nc(S(=O)(=O)Nc3c(F)cccc3F)nc2n1
active: [9] 1.06 µM
not listed: [18]
inactive: all other assays above

O=C(O)c1cc(Oc2ccc(C(F)(F)F)cc2Cl)ccc1[N+](=O)[O-]
active: [12] 16.4 µM
not listed: [5]
inactive: all other assays above

CC(C)=CC1C(C(=O)OCN2C(=O)C3=C(CCCC3)C2=O)C1(C)C (stereo not drawn)
inactive: [1] | [2] | [3] | [5] | [9] | [10] | [14]
active: [4] 3.97 µM | CD40, CD40 (gene 958) [6] 11.4 µM | [7] 35.1 µM | [8] 26.9 µM | [11] 9.93 µM | [12] 4.14 µM | [13] 34.3 µM | [15] 31.7 µM | [18] 28.5 µM | CD38, CD38 (gene 952) 32.2 µM | CD40, CD40 (gene 958) [16] 20.5 µM | CD69, CD69 (gene 969) 20 µM | [17] 18.2 µM

CCOP(=S)(OCC)OC(Cl)C(Cl)(Cl)Cl (stereo not drawn)
active: [12] 5.51 µM | [15] 32.8 µM | CD38, CD38 (gene 952) 30.8 µM | CD69, CD69 (gene 969) 28.6 µM
not listed: [18]
inactive: all other assays above

C[Si](Cn1cncn1)(c1ccc(F)cc1)c1ccc(F)cc1
active: [7] 15 µM | [12] 1.62 µM | [13] 14.7 µM | CD38, CD38 (gene 952) 29.9 µM | CD40, CD40 (gene 958) [16] 27 µM | [17] 28.9 µM
not listed: [18]
inactive: all other assays above

CCCOc1nn(C(=O)NS(=O)(=O)c2ccccc2C(=O)OC)c(=O)n1C
active: [4] 0.103 µM | [8] 0.907 µM
not listed: [18]
inactive: all other assays above
